From PubChem BioAssay (EPA / NIEHS) come the findings set out here.

The source made the active and inactive calls. How the source made its calls: active means hit-call score of the fitted dose curve at least 0.9, where 1 is the maximum; inactive means score below 0.9.

The assay is described as follows: APR_HepG2_CellLoss_1hr: Apredica 1-hour HepG2 Assay for Cell Loss (AID 2282668).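 Further: curves fitted both ways against DMSO so gain or loss of cells counts.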 To be noted: high-content imaging. Here is the method:
APR_HepG2_1hr is a cell-based, multiplexed-readout assay that uses HepG2, a human liver cell line, with measurements taken at 1 hour after chemical dosing in a 384-well plate.APR_HepG2_CellLoss_1hr is one of 10 assay component(s) measured or calculated from the APR_HepG2_1hr assay. It is designed to make measurements of cell number, a form of viability reporter, as detected with fluorescence intensity signals by HCS Fluorescent Imaging technology.Data from the assay component APR_HepG2_CellLoss_1hr was analyzed into 1 assay endpoint. This assay endpoint, APR_HepG2_CellLoss_1hr, was analyzed with bidirectional fitting relative to DMSO as the negative control and baseline of activity. Using a type of viability reporter, measures of all nuclear dna for gain or loss-of-signal activity can be used to understand the viability at the cellular-level. Furthermore, this assay endpoint can be referred to as a secondary readout, because this assay has produced multiple assay endpoints where this one serves a viability function. To generalize the intended target to other relatable targets, this assay endpoint is annotated to the cell cycle intended target family, where the subfamily is proliferation.
Cells were treated with dimethyl sulfoxide (DMSO) as a solvent control at a final concentration of 0.5% v/v or with compounds in DMSO with a resulting final DMSO concentration of 0.5% v/v. Compound treatment was done at concentrations of 0.39, 0.78, 1.56, 3.12, 6.24, 12.5, 25, 50, 100, and 200 uM in duplicate on each plate. Cells were treated with compounds for 1, 24, or 72 hr. Carbonyl […] m-chloro-phenylhydrazone (CCCP) and taxol were used as positive controls for mitochondrial function and cytoskeletal stability, respectively; DMSO served as the negative control for this experiment. Cells were fixed by the direct addition of 50 uL formaldehyde in Hank's Balanced Salt Solution (HBSS) to a final concentration of 3.7%. After incubation in the fixation medium for 30 min at room temperature (293-298 K), cells were rinsed twice with HBSS and treated with cell permeabilization buffer (16 uL of 0.5% Triton X-100) for 10 min at room temperature (293-298 K) before labeling. For mitochondrial membrane potential and mitochondrial measurements, pre-fixed cells were incubated with 50 uL of MitoTracker Red CMXRos (Invitrogen) at a concentration of 250 nM for 30 min before fixation. In the remaining cases, post-fixed cells were labeled by incubation with a multiplexed mixture of primary antibodies in HBSS for 60 min at room temperature (293-298 K) to detect immunoreactivity of c-Jun (1:500), phospho-histone H3 (1:100), phospho-histone H2A.x (1:200), p53 (1:400), alpha-tubulin (1:200) and Hoechst 33342 (2 ug/mL). Cells were labeled for multiplexed imaging on two separate plates: a) Hoechst 33342, MitoTracker Red, phospho-histone H3, and alpha-tubulin, and b) Hoechst 33342, phospho-histone H2A.x, and c-Jun. A final rinse with HBSS (50 uL) was performed before analysis. The primary and secondary antibodies for the proteins were phospho-histone H3 (rabbit anti-phospho-histone H3 and FITC-donkey anti-rabbit IgG), phospho-histone H2A.x (mouse anti-phospho-histone H2A.x and FITC-donkey anti-mouse IgG), c-Jun (rabbit anti-phospho-c-Jun and Cy3-donkey anti-rabbit IgG), p53 (sheep anti-p53 and Cy5-donkey anti-sheep IgG), alpha-tubulin (mouse anti-alpha-tubulin and Cy5-donkey anti-mouse IgG). These antibodies are available as the CellCiphr HepG2 assay kit (Millipore).Digital images of each well were captured using a Cellomics ArrayScan VTI (Thermo Scientific Cellomics) (0.8 NA objective, 0.63x optical coupler, and XF-93 filter set) at 20x magnification. The images were acquired using the autofocus feature of the ArrayScan instrument, which entails the following steps. First, the camera focuses on channel 1 (Hoechst 33342), where nuclei are identified. Second, a Z offset of 1 um is used for capturing mitochondria (MitoTracker Red). […]
On to `CC(=NC#N)N(C)Cc1ccc(Cl)nc1`, for which the call was inactive.
As for `CC(Oc1cccc(Cl)c1)C(=O)O` (stereo not given), the compound was called inactive.
The same measure, in the same setting: with `CNC(=O)ON=C(SC)C(=O)N(C)C` the entry was “inactive”; with `CCCCOC(=O)[C@@H](C)Oc1ccc(Oc2ccc(C#N)cc2F)cc1`, “inactive”; with `CCCOc1nn(C(=O)NS(=O)(=O)c2ccccc2C(=O)OC)c(=O)n1C`, “inactive”.
On the same count and under the same terms, with `CCCOCC(=Nc1ccc(Cl)cc1C(F)(F)F)n1ccnc1` the entry was “inactive”; with `CCOP(=O)(NC(C)C)Oc1ccc(SC)c(C)c1` (stereo not given), “inactive”; with `Cc1ccn2nc(S(=O)(=O)Nc3c(F)cccc3F)nc2n1`, “inactive”.
Consider `CNc1cnn(-c2cccc(C(F)(F)F)c2)c(=O)c1Cl`, for which the call was inactive.
Same read-out and setting: the value for `CCNc1nc(Cl)nc(NC(C)(C)C#N)n1` was “inactive”; that for `O=c1ccc(=O)[nH][nH]1` was “inactive”; that for `CCC(=NOC/C=C/Cl)C1=C(O)CC(C2CCOCC2)CC1=O` (stereo not given) was “inactive”.
On the same count and under the same terms, the value for `O=C(O)c1cc(Oc2ccc(C(F)(F)F)cc2Cl)ccc1[N+](=O)[O-]` was “inactive”; that for `COP(=O)(OC)OC(Br)C(Cl)(Cl)Br` (stereo not given) was “inactive”.
The same measure, in the same setting: the value for `CCc1cccc(CC)c1N(COC)C(=O)CCl` was “inactive”; that for `CN(C)NC(=O)CCC(=O)O` was “inactive”; that for `Cc1cc(C2CC2)nc(Nc2ccccc2)n1` was “inactive”.
For `CCc1cccc(C)c1N(C(=O)CCl)C(C)COC` (stereo not given), the call was inactive.
Consider `C[Si](Cn1cncn1)(c1ccc(F)cc1)c1ccc(F)cc1`, for which the outcome was inactive.
In the case of `CSc1nnc(C(C)(C)C)c(=O)n1N`, the compound was called inactive.
Still for that read-out and setting: the value for `CCOC(=O)CC(SP(=O)(OC)OC)C(=O)OCC` (stereo not given) was “inactive”; that for `CCc1cnc(C2=NC(C)(C(C)C)C(=O)N2)c(C(=O)O)c1` (stereo not given) was “inactive”; that for `COc1ccc(C(=CC(=O)N2CCOCC2)c2ccc(Cl)cc2)cc1OC` was “inactive”.
On the same count and under the same terms, with `C#CCC1=C(C)C(OC(=O)C2C(C=C(C)C)C2(C)C)CC1=O` (stereo not given) the entry was “inactive”; with `CCOP(=S)(OCC)Oc1ccc2c(C)c(Cl)c(=O)oc2c1`, “inactive”.
On the same count and under the same terms, with `CCOP(=S)(OCC)Oc1ccc([N+](=O)[O-])cc1` the entry was “inactive”; with `Nc1nc(N)nc(NC2CC2)n1`, “inactive”.
As a reminder, the AC50 is the midpoint of the concentration-response curve, whichever way the signal moves. For `O=[N+]([O-])c1cc(C(F)(F)F)c(Cl)c([N+](=O)[O-])c1Nc1ncc(C(F)(F)F)cc1Cl`, the AC50 was 94.8 µM (active).
`CN1COCN(Cc2cnc(Cl)s2)C1=N[N+](=O)[O-]`: the compound was called inactive.
For the compound `COc1cccc(C(=O)NN(C(=O)c2cc(C)cc(C)c2)C(C)(C)C)c1C`, the outcome was inactive.
With `CCOC(=O)COc1cc(-c2nn(C)c(OC(F)F)c2Cl)c(F)cc1Cl`, the outcome was inactive.
As to `CCCSP(=O)(OCC)Oc1ccc(Br)cc1Cl` (stereo not given), the outcome was inactive.
Same read-out and setting: with `C#CC(C)(C)NC(=O)c1cc(Cl)cc(Cl)c1` the entry was “inactive”.
The same measure, in the same setting: with `CNC(=O)ON=C(C)SC` the entry was “inactive”; with `COP(=O)(OC)C(O)C(Cl)(Cl)Cl` (stereo not given), “inactive”; with `CNC(=O)Oc1cccc2c1OC(C)(C)O2`, “inactive”.
Still for that read-out and setting: the value for `C[N+]1(C)CCCCC1` was “inactive”; that for `CCOP(=S)(OCC)Oc1cc(C)nc(C(C)C)n1` was “inactive”.
In the case of `C=C(C)[C@H]1Cc2c(ccc3c2O[C@@H]2COc4cc(OC)c(OC)cc4[C@@H]2C3=O)O1`, the call was inactive.
The same measure, in the same setting: with `FC(F)C(F)(F)OCC(Cn1cncn1)c1ccc(Cl)cc1Cl` (stereo not given) the entry was “inactive”.
